In PubChem BioAssay:
Activity calls are given as the source filed them.

Legend:
[1] = optical density shifts of acrAB sulA E. coli – strain DRC41, OD650, 48 h, E. coli filamentation inducer project, primary screen (AID 1152); details: higher = more signal, called active from +8 up or from −8 down;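 note: E. coli MC1000 strain DRC41 lacking acrAB efflux pump and sulA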
[2] = probe aLefty1 binding on compound microarray – biochemical, small-molecule microarray, 635/667 nm fluorescence, primary screen (AID 1153); details: higher = more signal;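 note: score merges spot fluorescence with signal-to-noise ratio from the scanned slide images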
[3] = plasmodial surface anion channel blockers, osmotic lysis – cell-based, P. falciparum Indochina, OD700, 1 h, primary screen (AID 1154); details: P. falciparum Indochina infected RBC osmotic lysis, higher = more signal, called active from +8 up or from −8 down
[4] = plasmodial surface anion channel blockers, osmotic lysis – cell-based, P. falciparum Indochina, OD700, 2 h, primary screen (AID 1155);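 note: lysis reports solute entry through the parasite surface anion channel PSAC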; details: P. falciparum Indochina infected erythrocytes, higher = more signal, called active from +8 up or from −8 down
[5] = changes in parasitized red cell lysis, either direction – P. falciparum Indochina, OD700, 3 h, PSAC antagonist project, primary screen (AID 1156); details: P. falciparum-infected erythrocytes, osmotic lysis, higher = more signal, called active from +8 up or from −8 down
[6] = plasmodial surface anion channel blockers, osmotic lysis – cell-based, P. falciparum Indochina, OD700, 18 h, primary screen (AID 1157); details: P. falciparum Indochina infected erythrocytes, osmotic lysis OD700, 18 h; higher = more signal, called active from +8 up or from −8 down
[7] = S6 kinase pathway phospho-S6 level changes – cell-based, A549, cytoblot, luminescence, serum-stimulated, primary screen (AID 1158); details: 5 h, higher = more signal;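 note: serum-stimulated A549 lung adenocarcinoma cells; signal is phosphorylated S6 detected by cytoblot immunostaining with HRP secondary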
[8] = biological target: NADPH oxidase 2 (Homo sapiens) (UniProt P04839); test: compounds shifting NOX2 Amplex Red fluorescence – cell-based, HEK293-NOX2, PMA-stimulated, NOX inhibitor project, primary screen (AID 1159); details: 45 min, higher = more signal, called active from +8 up or from −8 down; note: test concentration not given here
[9] = biological target: NADPH oxidase 4 (Homo sapiens) (UniProt Q9NPH5); test: compounds shifting NOX4 Amplex Red fluorescence – cell-based, HEK293-NOX4, tetracycline-induced, NOX inhibitor project, primary screen (AID 1160); details: HEK293-NOX4, Amplex Red H2O2 fluorescence, 45 min; higher = more signal, called active from +8 up or from −8 down
[10] = biological target: NADPH oxidase 5 (Homo sapiens) (UniProt Q96PH1); test: compounds shifting NOX5 Amplex Red fluorescence – cell-based, HEK293-NOX5, NOX inhibitor project, primary screen (AID 1161); details: HEK293-NOX5, ionomycin, 45 min, higher = more signal
NADPH oxidase 5 (Homo sapiens), sequence (Q96PH1 whole entry, looked up): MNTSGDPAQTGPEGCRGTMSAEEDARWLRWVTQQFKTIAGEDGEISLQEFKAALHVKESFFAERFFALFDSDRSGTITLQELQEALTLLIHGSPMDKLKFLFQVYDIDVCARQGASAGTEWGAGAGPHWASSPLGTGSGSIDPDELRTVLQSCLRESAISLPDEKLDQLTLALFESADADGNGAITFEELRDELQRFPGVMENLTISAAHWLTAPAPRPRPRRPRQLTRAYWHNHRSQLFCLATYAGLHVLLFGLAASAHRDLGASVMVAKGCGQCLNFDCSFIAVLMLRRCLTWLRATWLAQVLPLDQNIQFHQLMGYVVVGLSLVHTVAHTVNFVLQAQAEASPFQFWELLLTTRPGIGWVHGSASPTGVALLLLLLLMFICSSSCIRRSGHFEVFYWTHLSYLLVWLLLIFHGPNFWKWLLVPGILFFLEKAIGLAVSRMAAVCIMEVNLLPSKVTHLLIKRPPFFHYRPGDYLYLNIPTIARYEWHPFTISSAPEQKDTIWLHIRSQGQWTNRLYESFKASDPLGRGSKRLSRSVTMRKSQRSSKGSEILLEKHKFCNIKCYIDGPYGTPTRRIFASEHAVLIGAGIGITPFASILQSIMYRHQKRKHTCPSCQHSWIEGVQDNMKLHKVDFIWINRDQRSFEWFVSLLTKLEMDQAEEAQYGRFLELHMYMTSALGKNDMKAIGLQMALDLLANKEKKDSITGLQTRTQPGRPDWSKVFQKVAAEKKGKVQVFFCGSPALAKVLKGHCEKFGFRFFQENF

NADPH oxidase 2 (Homo sapiens), sequence (P04839 whole entry, looked up): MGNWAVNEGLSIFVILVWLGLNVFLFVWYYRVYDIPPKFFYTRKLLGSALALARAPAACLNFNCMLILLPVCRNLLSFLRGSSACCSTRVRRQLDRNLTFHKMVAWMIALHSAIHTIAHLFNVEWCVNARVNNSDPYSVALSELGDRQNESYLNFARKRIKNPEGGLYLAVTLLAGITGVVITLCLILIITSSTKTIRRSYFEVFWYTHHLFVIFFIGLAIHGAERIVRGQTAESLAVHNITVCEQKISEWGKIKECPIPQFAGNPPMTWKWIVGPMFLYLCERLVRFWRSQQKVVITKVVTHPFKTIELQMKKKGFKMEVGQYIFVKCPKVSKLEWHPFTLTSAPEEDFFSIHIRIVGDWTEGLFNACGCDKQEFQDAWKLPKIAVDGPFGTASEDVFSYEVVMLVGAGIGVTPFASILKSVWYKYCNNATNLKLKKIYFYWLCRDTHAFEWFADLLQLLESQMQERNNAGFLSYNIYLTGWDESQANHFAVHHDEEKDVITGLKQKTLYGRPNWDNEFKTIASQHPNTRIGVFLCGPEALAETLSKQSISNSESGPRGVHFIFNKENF
NADPH oxidase 4 (Homo sapiens), sequence (Q9NPH5 whole entry, looked up): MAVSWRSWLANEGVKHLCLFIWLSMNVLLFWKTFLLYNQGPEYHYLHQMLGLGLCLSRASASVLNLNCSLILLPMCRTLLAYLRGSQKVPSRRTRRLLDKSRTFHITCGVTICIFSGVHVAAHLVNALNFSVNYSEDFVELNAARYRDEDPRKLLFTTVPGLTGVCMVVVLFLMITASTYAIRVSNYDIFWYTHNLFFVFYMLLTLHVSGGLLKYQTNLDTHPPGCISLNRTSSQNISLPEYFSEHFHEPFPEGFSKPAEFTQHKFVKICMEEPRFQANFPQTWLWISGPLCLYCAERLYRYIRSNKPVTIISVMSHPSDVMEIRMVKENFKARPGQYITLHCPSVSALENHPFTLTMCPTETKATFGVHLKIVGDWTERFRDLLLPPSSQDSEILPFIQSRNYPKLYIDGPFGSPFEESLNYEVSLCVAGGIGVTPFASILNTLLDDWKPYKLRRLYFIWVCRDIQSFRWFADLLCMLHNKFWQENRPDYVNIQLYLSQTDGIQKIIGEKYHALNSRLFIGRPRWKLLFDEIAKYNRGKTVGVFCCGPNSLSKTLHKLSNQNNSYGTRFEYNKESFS

Row | Structure (SMILES) | z-score [1] | composite z-score [2] | z-score [3] | z-score [4] | z-score [5] | z-score [6] | z-score [7] | z-score [8] | z-score [9] | z-score [10]
1 | C=CCC(OC(C)=O)[C@@H]1[C@@H](N(Cc2cc3ccccc3o2)C(=O)c2ccc(C)cc2)c2cc(OCCCO)ccc2N1C(=O)c1ccc(-c2ccccc2)cc1 (stereo not given in full) | 1.33 (inactive) | -0.519 | 1.8 (inactive) | 0.345 (inactive) | -1.06 (inactive) | 0.115 (inactive) | 4.08 | -1.59 (inactive) | 0.768 (inactive) | 2.25
2 | Cc1ccc(S[C@]2(C(=O)NCC(C)C)CC(=O)N(Cc3ccccc3)[C@@H]2c2ccc(CO)cc2)cc1 | -0.747 (inactive) | 0.171 | 2.36 (inactive) | 0.522 (inactive) | -0.111 (inactive) | 0.451 (inactive) | 0.138 | -0.336 (inactive) | 0.361 (inactive) | 0.499
3 | C[N+](C)(C)CCCCNC(=O)[C@H]1C[C@H]2C(=O)N3CCC[C@H]3C(=O)N2[C@H]1c1ccc(O)cc1 | -0.314 (inactive) | -0.0141 | 0.542 (inactive) | 0.196 (inactive) | -1.66 (inactive) | 0.0068 (inactive) | -0.0429 | -2.45 (inactive) | -0.739 (inactive) | -1.42
4 | COc1c(C)cc(-c2cc3c(c(-c4ccccc4)n2)[Si](C(C)C)(C(C)C)O[C@H]3c2ccccc2)cc1C | -1.11 (inactive) | 0.176 | 0.481 (inactive) | -0.129 (inactive) | -0.561 (inactive) | 0.284 (inactive) | 0.291 | -1.36 (inactive) | 0.788 (inactive) | -0.334
5 | CCCC[C@@H]1C[C@H]1[C@@H](NC(=O)c1ccccc1)c1ccc(-c2ccccc2)cc1 | -1.66 (inactive) | 0.212 | 11.5 (active) | 1.95 (inactive) | 1.57 (inactive) | 1.16 (inactive) | 0.319 | -1.68 (inactive) | -2.79 (inactive) | 0.666
6 | CCOC(=O)C[C@H]1[C@H](OC(=O)c2cc3ccccc3oc2=O)[C@@H](NC(=O)c2ccc3ccccc3c2)c2cc(OCCCO)ccc2N1C(=O)c1ccccc1 | 0.734 (inactive) | 0.201 | 1.22 (inactive) | -1.04 (inactive) | 0.519 (inactive) | -2.59 (inactive) | 1.2 | -0.539 (inactive) | -0.928 (inactive) | 0.53
7 | CN1C(=O)C2C(C1=O)C1C=C(c3ccc(CO)cc3)C2C(C2CC2)N1Cc1sc2ccccc2c1Cl (stereo not given) | 0.743 (inactive) | 0.146 | 20.7 (active) | 5.75 (inactive) | 0.713 (inactive) | 1.82 (inactive) | 0.0504 | -3.97 (inactive) | -0.852 (inactive) | -3.7
8 | CC(C)CNC(=O)[C@@]1(C)c2ccccc2C(=O)N(C(C)C)[C@H]1c1ccc(CO)cc1 | -0.144 (inactive) | 0.045 | 1.54 (inactive) | 0.344 (inactive) | 0.24 (inactive) | -0.0642 (inactive) | -0.53 | -0.93 (inactive) | 0.227 (inactive) | -0.85
9 | COC(=O)[C@@]1(Cc2ccc(OC)cc2)[C@H]2c3cc(C(=O)N4CCCC4)n(CCc4ccccn4)c3C[C@H]2CN1C(=O)c1ccccc1 | -1.76 (inactive) | 0.496 | 1.15 (inactive) | 0.453 (inactive) | 0.924 (inactive) | 0.518 (inactive) | 0.958 | 0.48 (inactive) | -2.11 (inactive) | -3.82
10 | COc1ccc([Si](C)(C)[C@@H]2[C@@H](CCn3cc([C@H](O)c4ccccc4)nn3)O[C@]3(C(=O)N(C)c4ccccc43)[C@H]2C)cc1 | -0.702 (inactive) | -0.101 | 4.2 (inactive) | 0.579 (inactive) | 1.51 (inactive) | 0.325 (inactive) | 0.416 | 1.62 (inactive) | 0.689 (inactive) | -1.55
11 | Cc1ccc(N2C(=O)c3ccccc3[C@](C)(C(=O)NCCN3CCOCC3)[C@@H]2c2ccc(CO)cc2)nc1 | -0.285 (inactive) | -0.229 | 1.12 (inactive) | 0.645 (inactive) | 2.69 (inactive) | 0.178 (inactive) | -0.113 | 1.86 (inactive) | 0.236 (inactive) | 0.286
12 | COc1ccc([Si](C)(C)[C@@H]2[C@@H](CCO)O[C@]3(C(=O)N(Cc4cccc(N(C=O)c5ccccc5)c4)c4ccccc43)[C@H]2C)cc1 | 0.313 (inactive) | 0.0811 | 4.07 (inactive) | 0.49 (inactive) | 2.32 (inactive) | -1.17 (inactive) | 0.62 | 0.773 (inactive) | -0.249 (inactive) | -0.78
13 | Cc1ccc(F)cc1S(=O)(=O)N[C@@H]1CCN(Cc2ccc(C(F)(F)F)cc2)C1 | -5.36 (inactive) | -0.152 | 4.85 (inactive) | 1.15 (inactive) | 0.129 (inactive) | 0.624 (inactive) | -0.147 | -0.344 (inactive) | -1.19 (inactive) | -2
14 | O=C(NCC(O)CO)[C@@]1(Cc2ccccc2)COC(c2ccc(OCCCO)cc2)=N1 (stereo not given in full) | 0.712 (inactive) | -0.266 | 8.57 (active) | 0.648 (inactive) | 2.87 (inactive) | 0.472 (inactive) | -0.404 | -0.44 (inactive) | 0.82 (inactive) | 0.132
15 | CCCNC(=O)[C@@]1(C)c2ccccc2C(=O)N(Cc2cc(C(F)(F)F)cc(C(F)(F)F)c2)[C@H]1c1ccc(CO)cc1 | -0.253 (inactive) | -0.0711 | 4.6 (inactive) | -0.305 (inactive) | 1.97 (inactive) | -0.754 (inactive) | 1.49 | -1.98 (inactive) | -3.17 (inactive) | -3.73
16 | COCCn1c(C(=O)N(C)C)cc2c1C[C@H]1CN(C(=O)c3ccccc3)[C@@](Cc3ccc(F)cc3)(C(=O)OC)[C@@H]21 | 0.118 (inactive) | 0.211 | 0.666 (inactive) | -0.34 (inactive) | -0.0451 (inactive) | 0.397 (inactive) | -0.17 | 0.395 (inactive) | 0.211 (inactive) | -1.69
